Assay results reported in PubChem BioAssay AID1159580 (chemical genetic matrix, 2015).
Hit rate of the full screen: of about 5,500 compounds, about 2,000 (36%) were called active. Not shown: some 18% with an inconclusive outcome. Some of the results follow. Values without a mark were called inactive. Cut-off read from the data, not from the text of the source: active = normalized growth mostly below about 0.91 (no sharp cut-off); inconclusive = no clear call, values can overlap the other calls; inactive = mostly above about 0.92.

Experiment: chemical genetic growth profiling, strain panel (AID 1159580);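 note: tested at 20 µM; growth read once vehicle control cultures reached saturation at 30 °C; 1 = growth at the plate median or of vehicle wells; lower values mean less growth of the strain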
Settings: growth OD

COc1ccc(-c2coc3cc(OC)cc(O)c3c2=O)cc1
normalized growth (S. cerevisiae deletion strains, locus YAL013W, strain DEP1, hits give low values): 0.962
normalized growth (S. cerevisiae deletion strains, locus YBR021W, strain FUR4, hits give low values): 0.862
normalized growth (S. cerevisiae deletion strains, locus YBR229C, strain ROT2, hits give low values): 0.98
normalized growth (S. cerevisiae deletion strains, locus YCL029C, strain bik1, hits give low values): 0.966
normalized growth (S. cerevisiae deletion strains, locus YDL035C, strain GPR1, hits give low values): 0.959
normalized growth (S. cerevisiae deletion strains, locus YDL074C, strain BRE1, hits give low values): 0.91
normalized growth (S. cerevisiae deletion strains, locus YDL101C, strain DUN1, hits give low values): 0.98
normalized growth (S. cerevisiae deletion strains, locus YDL134C, strain PPH21, hits give low values): 0.982
normalized growth (S. cerevisiae deletion strains, locus YDL185W, strain tfp1, hits give low values): 0.968
normalized growth (S. cerevisiae deletion strains, locus YDL192W, strain arf1, hits give low values): 0.96
normalized growth (S. cerevisiae deletion strains, locus YDR101C, strain arx1, hits give low values): 0.96
normalized growth (S. cerevisiae deletion strains, locus YDR150W, strain NUM1, hits give low values): 0.991
normalized growth (S. cerevisiae deletion strains, locus YDR162C, strain NBP2, hits give low values): 0.983
normalized growth (S. cerevisiae deletion strains, locus YDR318W, strain mcm21, hits give low values): 0.922
normalized growth (S. cerevisiae deletion strains, locus YDR388W, hits give low values): 0.957
normalized growth (S. cerevisiae deletion strains, locus YDR502C, strain sam2, hits give low values): 0.967
normalized growth (S. cerevisiae deletion strains, locus YEL061C, strain CIN8, hits give low values): 0.982
normalized growth (S. cerevisiae deletion strains, locus YER110C, hits give low values): 0.958
normalized growth (S. cerevisiae deletion strains, locus YER155C, strain BEM2, hits give low values): 0.967
normalized growth (S. cerevisiae deletion strains, locus YER167W, strain BCK2, hits give low values): 0.933
normalized growth (S. cerevisiae deletion strains, locus YGL078C, strain dbp3, hits give low values): 0.978
normalized growth (S. cerevisiae deletion strains, locus YGL086W, strain mad1, hits give low values): 0.955
normalized growth (S. cerevisiae deletion strains, locus YGL248W, strain PDE1, hits give low values): 0.976
normalized growth (S. cerevisiae deletion strains, locus YGR078C, strain PAC10, hits give low values): 0.952
normalized growth (S. cerevisiae deletion strains, locus YGR135W, strain pre9, hits give low values): 0.94
normalized growth (S. cerevisiae deletion strains, locus YGR229C, strain SMI1, hits give low values): 0.924
normalized growth (S. cerevisiae deletion strains, locus YGR252W, strain gcn5, hits give low values): 0.768
normalized growth (S. cerevisiae deletion strains, locus YHR030C, strain SLT2, hits give low values): 0.972
normalized growth (S. cerevisiae deletion strains, locus YHR079C, strain IRE1 (second series), hits give low values): 0.935
normalized growth (S. cerevisiae deletion strains, locus YHR094C, strain hxt1, hits give low values): 0.976
normalized growth (S. cerevisiae deletion strains, locus YHR129C, strain ARP1, hits give low values): 0.967
normalized growth (S. cerevisiae deletion strains, locus YHR200W, strain rpn10, hits give low values): 0.957
normalized growth (S. cerevisiae deletion strains, locus YIL066C, strain RNR3, hits give low values): 0.975
normalized growth (S. cerevisiae deletion strains, locus YIL073C, strain SPO22, hits give low values): 0.905
normalized growth (S. cerevisiae deletion strains, locus YIL125W, strain kgd1, hits give low values): 0.969
normalized growth (S. cerevisiae deletion strains, locus YIR030C, strain dcg1, hits give low values): 0.97
normalized growth (S. cerevisiae deletion strains, locus YJL095W, strain BCK1, hits give low values): 0.907
normalized growth (S. cerevisiae deletion strains, locus YJL134W, strain LCB3, hits give low values): 0.986
normalized growth (S. cerevisiae deletion strains, locus YJL168C, strain set2, hits give low values): 0.975
normalized growth (S. cerevisiae deletion strains, locus YJL187C, strain SWE1 (second series), hits give low values): 0.972
normalized growth (S. cerevisiae deletion strains, locus YJR043C, strain POL32, hits give low values): 0.911
normalized growth (S. cerevisiae deletion strains, locus YJR075W, strain HOC1, hits give low values): 0.951
normalized growth (S. cerevisiae deletion strains, locus YKL009W, strain mrt4, hits give low values): 0.919
normalized growth (S. cerevisiae deletion strains, locus YKL068W, hits give low values): 0.989
normalized growth (S. cerevisiae deletion strains, locus YKL085W, strain MDH1 (second series), hits give low values): 0.982
normalized growth (S. cerevisiae deletion strains, locus YKL085W, strain MDH1, hits give low values): 0.982
normalized growth (S. cerevisiae deletion strains, locus YKL190W, strain CNB1, hits give low values): 0.979
normalized growth (S. cerevisiae deletion strains, locus YKR001C, strain vps1, hits give low values): 0.898 (active)
normalized growth (S. cerevisiae deletion strains, locus YLR039C, strain RIC1, hits give low values): 0.971
normalized growth (S. cerevisiae deletion strains, locus YLR058C, strain SHM2, hits give low values): 0.974
normalized growth (S. cerevisiae deletion strains, locus YLR102C, strain apc9, hits give low values): 0.969
normalized growth (S. cerevisiae deletion strains, locus YLR262C, strain YPT6, hits give low values): 0.959
normalized growth (S. cerevisiae deletion strains, locus YLR268W, strain sec22, hits give low values): 0.957
normalized growth (S. cerevisiae deletion strains, locus YLR330W, strain CHS5, hits give low values): 0.977
normalized growth (S. cerevisiae deletion strains, locus YLR342W, strain FKS1 (second series), hits give low values): 0.859
normalized growth (S. cerevisiae deletion strains, locus YLR371W, strain rom2, hits give low values): 0.969
normalized growth (S. cerevisiae deletion strains, locus YLR418C, strain cdc73, hits give low values): 0.889
normalized growth (S. cerevisiae deletion strains, locus YML016C, strain PPZ1, hits give low values): 0.975
normalized growth (S. cerevisiae deletion strains, locus YML032C, strain rad52, hits give low values): 0.94
normalized growth (S. cerevisiae deletion strains, locus YML124C, strain tub3, hits give low values): 0.974
normalized growth (S. cerevisiae deletion strains, locus YMR078C, strain ctf18, hits give low values): 0.96
normalized growth (S. cerevisiae deletion strains, locus YMR223W, strain ubp8, hits give low values): 0.94
normalized growth (S. cerevisiae deletion strains, locus YMR263W, strain SAP30, hits give low values): 0.967
normalized growth (S. cerevisiae deletion strains, locus YMR307W, strain GAS1, hits give low values): 0.81
normalized growth (S. cerevisiae deletion strains, locus YNL067W, strain RPL9B, hits give low values): 0.977
normalized growth (S. cerevisiae deletion strains, locus YNL128W, strain TEP1, hits give low values): 0.994
normalized growth (S. cerevisiae deletion strains, locus YNL153C, strain GIM3, hits give low values): 0.995
normalized growth (S. cerevisiae deletion strains, locus YNL233W, strain BNI4, hits give low values): 0.923
normalized growth (S. cerevisiae deletion strains, locus YNL250W, strain rad50, hits give low values): 0.968
normalized growth (S. cerevisiae deletion strains, locus YNL271C, strain bni1, hits give low values): 0.973
normalized growth (S. cerevisiae deletion strains, locus YNL298W, strain CLA4, hits give low values): 0.928
normalized growth (S. cerevisiae deletion strains, locus YNL307C, strain MCK1, hits give low values): 0.805 (active)
normalized growth (S. cerevisiae deletion strains, locus YNL322C, strain KRE1, hits give low values): 0.985
normalized growth (S. cerevisiae deletion strains, locus YNR052C, strain pop2, hits give low values): 0.968
normalized growth (S. cerevisiae deletion strains, locus YOL006C, strain TOP1, hits give low values): 0.863
normalized growth (S. cerevisiae deletion strains, locus YOL012C, strain htz1): 1.51
normalized growth (S. cerevisiae deletion strains, locus YOL147C, strain pex11, hits give low values): 0.969
normalized growth (S. cerevisiae deletion strains, locus YOR061W, strain CKA2, hits give low values): 0.996
normalized growth (S. cerevisiae deletion strains, locus YOR069W, strain VPS5, hits give low values): 0.984
normalized growth (S. cerevisiae deletion strains, locus YOR136W, strain idh2, hits give low values): 0.971
normalized growth (S. cerevisiae deletion strains, locus YOR144C, strain elg1, hits give low values): 0.975
normalized growth (S. cerevisiae deletion strains, locus YOR184W, strain ser1, hits give low values): 0.872 (active)
normalized growth (S. cerevisiae deletion strains, locus YOR316C, strain cot1, hits give low values): 0.96
normalized growth (S. cerevisiae deletion strains, locus YPL055C, strain LGE1, hits give low values): 0.92
normalized growth (S. cerevisiae deletion strains, locus YPL241C, strain CIN2, hits give low values): 0.987
normalized growth (S. cerevisiae deletion strains, locus YPR119W, strain clb2, hits give low values): 0.972
normalized growth (S. cerevisiae deletion strains, locus YPR141C, strain kar3, hits give low values): 0.99
normalized growth (S. cerevisiae deletion strains, locus YPR163C, strain tif3, hits give low values): 0.973
normalized growth (S. cerevisiae deletion strains, locus YPR167C, strain met16, hits give low values): 0.97
normalized growth (S. cerevisiae deletion strains, strain wtn01, hits give low values): 0.944
normalized growth (S. cerevisiae strains, strain wild type, hits give low values): 0.963
